Data taken from PubChem BioAssay.
Records with an inconclusive call do not appear. Activity calls are given as the source filed them. Rule as the data show it, unless noted: active = percent of DMSO control GFP below about 86%; inactive = the rest, inconclusive results apart.

Columns and labels:
[1] = yeast TOR pathway RPL19A-GFP modulators, primary screen, cell-based, S. cerevisiae, multiplex flow cytometry (AID 1862);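 also: lower values mimic rapamycin by blocking the RPL19A rise seen in DMSO cells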; conditions: S. cerevisiae RPL19A-GFP strain, flow cytometry fluorescence, 3 h; at 10 µM; stronger effect = lower value
[2] = modulators of MEP2-GFP levels in yeast, primary screen, S. cerevisiae, multiplex flow cytometry (AID 1867;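 active = GFP response, as percent of the DMSO control, above the screen-wide mean plus 3 SD, about 139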;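 also: median GFP channel fluorescence of barcode-gated MEP2-GFP cells measured by flow cytometry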); conditions: S. cerevisiae MEP2-GFP strain, 3 h, at 10 µM, stronger effect = higher value, 100% means same as DMSO wells
[3] = modulators of CIT2-GFP expression in yeast, primary screen, S. cerevisiae, GFP fusion, multiplex flow cytometry (AID 1870;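 active = percent response above a set limit, the screen-wide mean plus 3 SD, cut at about 130% in these data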;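 also: barcoded CIT2-GFP strain pooled with four other GFP strains with rapamycin as positive control; median GFP fluorescence per well over plate mean of DMSO wells so 100% = DMSO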); conditions: 3 h, at 10 µM, stronger effect = higher value
[4] = modulators of LAP4-GFP expression in yeast, primary screen, S. cerevisiae, multiplex flow cytometry (AID 1873;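 active = GFP signal, as percent of the solvent control, above the screen mean plus 3 SD, about 149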); conditions: 3 h, at 10 µM, stronger effect = higher value
[5] = modulators of AGP1-GFP expression in yeast TOR pathway, primary screen, cell-based, multiplex flow cytometry, S. cerevisiae (AID 1887;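 active = GFP signal above the screen-wide mean plus 3 SD, that is over about 124.5% of the solvent control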;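 also: AGP1-GFP fusion strain of S. cerevisiae within a five-strain barcoded multiplex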); conditions: 3 h, at 10 µM, stronger effect = higher value
[6] = inhibitors of CD8+ T cell-vesicle binding, pilot screen, LFA-1/ICAM-1 modulator project, MLPCN validation set, flow cytometry (AID 2523;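 active = response below a set limit, under 55% cells CD8-positive and vesicle-bound, and CD8 cells' 90th-percentile brightness under 279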;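 as to vesicle binding response: mean PE anti-B7-1 fluorescence of CD8+ cells relative to row control; 100% = QL9-loaded vesicles with DMSO vehicle in the same plate row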); conditions: 2C mouse CD8+ T cells, at 7 µM, stronger effect = lower value; double positive events: measured here: CD8+/vesicle+ event percentage
[7] = target: Integrin beta-1 (Homo sapiens) + Integrin alpha-4 (Homo sapiens) (UniProt P13612+P05556); assay: inhibition of HUTS-21 binding to VLA-4, pilot screen, VLA-4 allosteric modulator project, U937 cells, HUTS-21 mAb, flow cytometry, validation set (AID 2674;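 active = inhibition above 50%, about 3 SD of the validation set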;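 also: antibody binding induced by the VLA-4 ligand LDV present at three times its Kd; 0% = LDV ligand with antibody and no compound and 100% = antibody without LDV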); conditions: HUTS-21 LIBS mAb binding, at 6.7 µM, stronger effect = higher value, binding induced by LDV ligand
Sequence of Integrin beta-1 (Homo sapiens) + Integrin alpha-4 (Homo sapiens) (P05556 whole entry, looked up): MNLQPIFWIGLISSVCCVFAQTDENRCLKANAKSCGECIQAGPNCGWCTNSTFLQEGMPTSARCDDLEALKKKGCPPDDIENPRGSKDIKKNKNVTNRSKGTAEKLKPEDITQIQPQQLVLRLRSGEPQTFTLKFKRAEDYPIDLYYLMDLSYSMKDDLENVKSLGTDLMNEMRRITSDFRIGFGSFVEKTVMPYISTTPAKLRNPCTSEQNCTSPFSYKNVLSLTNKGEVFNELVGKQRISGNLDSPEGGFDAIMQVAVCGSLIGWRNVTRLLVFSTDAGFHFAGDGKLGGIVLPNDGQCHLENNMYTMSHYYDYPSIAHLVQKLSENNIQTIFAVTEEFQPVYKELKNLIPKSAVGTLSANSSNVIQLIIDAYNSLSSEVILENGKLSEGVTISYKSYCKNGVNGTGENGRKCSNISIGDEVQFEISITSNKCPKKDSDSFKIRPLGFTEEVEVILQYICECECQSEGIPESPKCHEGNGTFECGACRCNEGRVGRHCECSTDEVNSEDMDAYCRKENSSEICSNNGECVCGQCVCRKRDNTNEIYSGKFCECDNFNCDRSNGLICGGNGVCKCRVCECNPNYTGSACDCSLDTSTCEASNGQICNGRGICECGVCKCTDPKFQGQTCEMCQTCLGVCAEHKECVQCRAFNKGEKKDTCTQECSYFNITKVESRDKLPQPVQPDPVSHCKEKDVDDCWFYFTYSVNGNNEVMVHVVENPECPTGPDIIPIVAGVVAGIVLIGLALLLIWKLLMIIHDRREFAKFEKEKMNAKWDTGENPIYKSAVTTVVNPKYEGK
Sequence of Integrin beta-1 (Homo sapiens) + Integrin alpha-4 (Homo sapiens) (P13612 whole entry, looked up): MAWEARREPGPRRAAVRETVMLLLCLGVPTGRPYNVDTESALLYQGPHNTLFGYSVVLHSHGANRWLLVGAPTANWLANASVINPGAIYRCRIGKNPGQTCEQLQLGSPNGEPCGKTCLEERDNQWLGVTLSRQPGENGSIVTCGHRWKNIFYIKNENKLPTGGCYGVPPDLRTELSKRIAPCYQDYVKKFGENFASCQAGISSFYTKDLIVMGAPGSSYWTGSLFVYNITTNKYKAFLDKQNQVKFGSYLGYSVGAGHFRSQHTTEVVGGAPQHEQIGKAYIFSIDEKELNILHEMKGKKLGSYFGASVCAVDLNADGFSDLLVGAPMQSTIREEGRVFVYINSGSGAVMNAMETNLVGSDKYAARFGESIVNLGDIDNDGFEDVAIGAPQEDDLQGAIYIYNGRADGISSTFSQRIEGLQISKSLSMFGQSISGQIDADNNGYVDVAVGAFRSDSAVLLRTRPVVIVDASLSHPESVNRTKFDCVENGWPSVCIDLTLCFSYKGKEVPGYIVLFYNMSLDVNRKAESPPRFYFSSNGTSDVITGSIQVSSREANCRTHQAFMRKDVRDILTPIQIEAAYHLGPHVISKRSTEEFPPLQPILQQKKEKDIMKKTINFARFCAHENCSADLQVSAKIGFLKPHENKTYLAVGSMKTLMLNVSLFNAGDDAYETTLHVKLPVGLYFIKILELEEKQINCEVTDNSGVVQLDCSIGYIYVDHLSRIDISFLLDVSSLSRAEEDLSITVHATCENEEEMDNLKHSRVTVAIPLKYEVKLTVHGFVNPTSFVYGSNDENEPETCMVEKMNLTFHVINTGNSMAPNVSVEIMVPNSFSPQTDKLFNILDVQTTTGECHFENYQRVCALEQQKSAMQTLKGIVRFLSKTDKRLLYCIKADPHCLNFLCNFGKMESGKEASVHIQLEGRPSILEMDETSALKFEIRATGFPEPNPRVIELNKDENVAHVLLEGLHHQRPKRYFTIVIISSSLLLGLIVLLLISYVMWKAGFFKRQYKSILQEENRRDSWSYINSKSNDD

[8] = superoxide lowering in aged yeast cells, pilot screen, validation compound set (AID 2706;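 active = superoxide response below 65% of plate, a cut near 3 SD across the whole screen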;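 also: yeast exposed to compound for one week at 30 degrees C before staining; 100% = mean of all compound wells on the same plate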); conditions: S. cerevisiae aging, superoxide DHE fluorescence; at 10 µM; stronger effect = lower value
[9] = target: Beta-adrenergic receptor kinase 1 (Homo sapiens) (UniProt P25098); assay: GRK2 binders displacing RNA aptamer, biochemical, validation, human GRK2, bead flow cytometry (AID 488806;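 active = aptamer binding inhibition above 30%, about 3 SD of noise from non-fluorescent compounds; inactive = inhibition at or below 30%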); conditions: bead-bound GRK2, FAM-aptamer displacement, at 10 µM, stronger effect = higher value
Sequence of Beta-adrenergic receptor kinase 1 (Homo sapiens) (P25098 whole entry, looked up): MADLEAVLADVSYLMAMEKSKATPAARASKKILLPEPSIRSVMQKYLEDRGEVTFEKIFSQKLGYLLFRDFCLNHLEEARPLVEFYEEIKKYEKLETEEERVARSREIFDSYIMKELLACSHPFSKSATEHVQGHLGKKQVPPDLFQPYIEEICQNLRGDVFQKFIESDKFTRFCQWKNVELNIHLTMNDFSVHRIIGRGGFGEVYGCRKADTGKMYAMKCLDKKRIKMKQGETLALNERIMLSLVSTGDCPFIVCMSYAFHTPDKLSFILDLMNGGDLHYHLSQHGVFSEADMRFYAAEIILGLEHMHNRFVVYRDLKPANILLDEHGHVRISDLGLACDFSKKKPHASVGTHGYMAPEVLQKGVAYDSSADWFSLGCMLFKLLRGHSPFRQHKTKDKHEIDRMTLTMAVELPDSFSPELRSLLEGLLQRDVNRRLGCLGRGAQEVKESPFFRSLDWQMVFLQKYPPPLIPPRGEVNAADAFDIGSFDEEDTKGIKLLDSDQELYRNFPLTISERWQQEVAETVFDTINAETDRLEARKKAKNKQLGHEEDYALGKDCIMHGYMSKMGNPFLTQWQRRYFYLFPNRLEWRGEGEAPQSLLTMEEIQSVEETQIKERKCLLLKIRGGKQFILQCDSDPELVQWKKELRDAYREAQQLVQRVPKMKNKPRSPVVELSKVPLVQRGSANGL

[10] = target: Beta-2 adrenergic receptor (Homo sapiens) (UniProt P07550); assay: beta2AR agonists driving receptor internalization, pilot screen, cell-based, FAP fluorogen, flow cytometry, validation set (AID 504459;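 active = percent response above 42, roughly 3 SD of non-fluorescent test compounds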;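 also: agonist-driven loss of surface beta2AR via internalization measured by FAP dye flow cytometry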); conditions: Am2.2-beta2AR cells, FAP surface receptor flow cytometry; at 10 µM; stronger effect = higher value
Sequence of Beta-2 adrenergic receptor (Homo sapiens) (P07550 whole entry, looked up): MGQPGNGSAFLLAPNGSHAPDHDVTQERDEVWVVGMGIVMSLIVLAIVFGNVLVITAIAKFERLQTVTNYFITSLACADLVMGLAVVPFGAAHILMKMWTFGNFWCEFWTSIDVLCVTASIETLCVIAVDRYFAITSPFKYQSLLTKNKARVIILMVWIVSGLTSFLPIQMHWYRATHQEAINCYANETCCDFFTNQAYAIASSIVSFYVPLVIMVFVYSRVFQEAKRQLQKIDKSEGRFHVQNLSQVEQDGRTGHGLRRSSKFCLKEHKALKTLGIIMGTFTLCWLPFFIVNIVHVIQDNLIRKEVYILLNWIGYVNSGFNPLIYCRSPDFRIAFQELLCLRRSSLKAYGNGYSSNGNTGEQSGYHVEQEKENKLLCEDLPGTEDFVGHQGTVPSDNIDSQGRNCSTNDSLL

[11] = target: AP-2 complex subunit beta (Homo sapiens) (UniProt P63010); assay: inhibitors of arrestin peptide binding to AP2, pilot screen, biochemical, validation set, GST-AP2 beads, flow cytometry (AID 504541;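 active = inhibition above 54%, about 3 SD of non-fluorescent compounds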;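 also: AP2 carries R879A mutation and is captured from E. coli lysate; bead-bound FITC arrestin peptide fluorescence measuring arrestin peptide binding to AP2; 0% = DMSO wells and 100% = excess unlabeled arrestin peptide control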); conditions: FITC arrestin peptide, at 10 µM, stronger effect = higher value, AP2 beta2 appendage fragment, R879A mutant
Sequence of AP-2 complex subunit beta (Homo sapiens) (P63010 whole entry, looked up, the tested form may be a part, one chain of several): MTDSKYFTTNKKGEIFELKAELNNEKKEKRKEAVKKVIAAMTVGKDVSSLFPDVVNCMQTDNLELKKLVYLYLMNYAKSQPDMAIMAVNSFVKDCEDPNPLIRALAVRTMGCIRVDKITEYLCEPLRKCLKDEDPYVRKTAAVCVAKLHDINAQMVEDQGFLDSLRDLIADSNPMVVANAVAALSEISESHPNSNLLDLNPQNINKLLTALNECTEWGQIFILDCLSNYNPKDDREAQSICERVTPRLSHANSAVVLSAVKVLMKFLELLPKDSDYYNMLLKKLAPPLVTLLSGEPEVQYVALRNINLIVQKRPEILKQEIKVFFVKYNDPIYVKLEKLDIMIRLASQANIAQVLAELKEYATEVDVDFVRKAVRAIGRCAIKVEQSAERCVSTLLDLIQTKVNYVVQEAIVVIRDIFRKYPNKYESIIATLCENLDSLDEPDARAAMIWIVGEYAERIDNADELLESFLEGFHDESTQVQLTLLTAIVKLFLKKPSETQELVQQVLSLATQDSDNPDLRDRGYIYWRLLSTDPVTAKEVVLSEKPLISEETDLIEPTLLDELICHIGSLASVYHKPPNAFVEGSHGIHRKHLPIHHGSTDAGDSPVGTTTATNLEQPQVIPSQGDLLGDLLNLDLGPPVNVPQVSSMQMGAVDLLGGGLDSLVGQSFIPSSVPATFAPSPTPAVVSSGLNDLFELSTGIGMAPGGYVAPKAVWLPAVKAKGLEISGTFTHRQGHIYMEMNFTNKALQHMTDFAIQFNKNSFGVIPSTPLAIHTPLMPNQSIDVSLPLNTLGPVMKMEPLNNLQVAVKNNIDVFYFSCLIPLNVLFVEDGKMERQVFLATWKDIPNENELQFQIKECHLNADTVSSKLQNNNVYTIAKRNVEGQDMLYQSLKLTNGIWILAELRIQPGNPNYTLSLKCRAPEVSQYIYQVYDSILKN

[12] = yeast V-ATPase proton transport modulators, S. cerevisiae, pHLuorin, HTS validation (AID 504600; in the data active = response above about 15%;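 also: plate controls were DMSO for no effect and reference compound for full effect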); conditions: S. cerevisiae pHLuorin cytosolic pH, at 10 µM, stronger effect = higher value
[13] = tested on: anti-desmoglein-3 scFv antibody binding to human DSG3; assay: inhibitors of anti-DSG3 scFv binding to DSG3, pilot screen, biochemical, validation compound set, bead-based, flow cytometry (AID 588368;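 active = binding below the plate cutoff, the plate median minus 3 SD, with a reading above zero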;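 also: signal is the median channel fluorescence of bead-bound GFP antibody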); conditions: Protein G beads, DSG3-Fc, scFv-GFP binding, at 10 µM, stronger effect = lower value
[14] = inhibitors of fungal efflux pumps CDR1, CDR2, MDR1, pilot screen, validation compound set, multiplex, phenotypic (AID 588506;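 active = efflux inhibition above 0.42, the validation set average plus 4 SD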;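 also: Nile Red retained in cells so higher fluorescence means more efflux inhibition; 0 = negative control wells and 1 = enniatin B 25 µM full block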); conditions: S. cerevisiae pump-expressing triplex, Nile Red efflux flow cytometry; at 10 µM; stronger effect = higher value; the pumps come from Candida albicans
[15] = target: ATP-binding cassette sub-family B member 6 (Homo sapiens) (UniProt Q9NP58); assay: ABCB6 transporter inhibitors, pilot screen, K562-ABCB6 cells, flow cytometry, validation set (AID 588550;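 active = inhibition above the screen-wide mean plus 3 SD, about 51%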;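 also: 0% = DMSO wells and 100% = benzethonium chloride 70 µM positive control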); conditions: K562-ABCB6 porphyrin accumulation, 1 h, at 10 µM, stronger effect = higher value
Sequence of ATP-binding cassette sub-family B member 6 (Homo sapiens) (Q9NP58 whole entry, looked up): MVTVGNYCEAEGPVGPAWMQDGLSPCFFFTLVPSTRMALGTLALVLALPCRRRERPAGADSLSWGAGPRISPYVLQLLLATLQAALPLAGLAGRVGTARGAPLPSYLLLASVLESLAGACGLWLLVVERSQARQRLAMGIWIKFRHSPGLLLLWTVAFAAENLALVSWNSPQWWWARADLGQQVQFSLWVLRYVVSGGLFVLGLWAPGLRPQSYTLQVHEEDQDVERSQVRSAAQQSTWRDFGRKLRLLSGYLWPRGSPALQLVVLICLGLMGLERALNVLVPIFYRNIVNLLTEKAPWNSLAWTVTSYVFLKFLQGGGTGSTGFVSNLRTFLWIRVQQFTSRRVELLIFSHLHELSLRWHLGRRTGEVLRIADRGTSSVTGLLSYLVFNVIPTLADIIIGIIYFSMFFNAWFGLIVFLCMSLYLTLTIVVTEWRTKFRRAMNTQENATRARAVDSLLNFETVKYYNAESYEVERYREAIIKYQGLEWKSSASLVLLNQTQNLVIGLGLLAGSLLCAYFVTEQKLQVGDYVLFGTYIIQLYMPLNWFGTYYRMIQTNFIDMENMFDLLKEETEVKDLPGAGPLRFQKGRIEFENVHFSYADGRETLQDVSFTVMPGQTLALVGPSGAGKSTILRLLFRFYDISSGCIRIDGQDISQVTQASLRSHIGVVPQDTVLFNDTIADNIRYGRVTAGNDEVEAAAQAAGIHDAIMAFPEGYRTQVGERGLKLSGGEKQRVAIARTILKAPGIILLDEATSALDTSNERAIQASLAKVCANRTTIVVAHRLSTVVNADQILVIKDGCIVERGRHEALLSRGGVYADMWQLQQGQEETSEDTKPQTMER

[16] = promoters of myeloid differentiation in arrested cells, primary screen, cell-based, GFP/MAC1 double positive, flow cytometry, validation set (AID 588685;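 active = differentiation response of at least 50%, scaled between solvent and reference control, from cells with both markers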;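 also: compound exposure lasts four days before antibody staining and flow analysis; 0% = DMSO wells and 100% = 5 µM fulvestrant positive control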); conditions: ER-HoxA9 marrow cells, stronger effect = higher value, normalized: vehicle 0, fulvestrant 100

SMILES	percent of DMSO control GFP [1]	GFP response vs DMSO [2]	percent response of DMSO control [3]	GFP response vs DMSO [4]	GFP response, % of DMSO [5]	double positive events [6] [%]	vesicle binding response [6]	inhibition [7]	superoxide response (% of plate) [8]	aptamer binding inhibition [9]	response [10]	inhibition [11]	response [12]	binding (% of control) [13]	efflux inhibition (fraction of control) [14]	inhibition [15]	differentiation response [16]
CC(=O)OCC#CCSc1nc2ccccc2n1C	97.6% (inactive)	89.7% (inactive)	96.7% (inactive)	103% (inactive)	92.9% (inactive)	57.8	163% (inactive)	-8.62% (inactive)	95% (inactive)	2% (inactive)	7.19% (inactive)	14.1% (inactive)	2.63% (inactive)	94.9% (inactive)	-0.21 (inactive)	12% (inactive)	-7.2% (inactive)
CCOc1ccc2ccccc2c1CNc1nnnn1C	102% (inactive)	103% (inactive)	107% (inactive)	94% (inactive)	96.2% (inactive)	65.8	1400% (inactive)	18.2% (inactive)	91% (inactive)	3% (inactive)	-8.39% (inactive)	-1.6% (inactive)	1.46% (inactive)	98.4% (inactive)	0.05 (inactive)	8% (inactive)	13.9% (inactive)
COc1cccc(OCc2nnc(-c3cccs3)o2)c1	103% (inactive)	105% (inactive)	102% (inactive)	120% (inactive)	99.6% (inactive)	60.1	248% (inactive)	5.69% (inactive)	104% (inactive)	3% (inactive)	55.8% (active)	61% (active)	-2.54% (inactive)	102% (inactive)	0.08 (inactive)	-5% (inactive)	-0.06% (inactive)
CC(=O)C1=C(O)C(=O)N(Cc2cccnc2)C1c1ccc(C(C)C)cc1 (stereo not drawn)	97.5% (inactive)	109% (inactive)	100% (inactive)	113% (inactive)	104% (inactive)	59.9	152% (inactive)	-6.23% (inactive)	84.1% (inactive)	-1% (inactive)	-27.3% (inactive)	5.98% (inactive)	2.79% (inactive)	102% (inactive)	0.08 (inactive)	1% (inactive)	-5.97% (inactive)
Cc1ccc2c(c1)C1OCCC1C1N2C(=O)C2C(C(=O)O)C3C=CC21O3 (stereo not drawn)	104% (inactive)	107% (inactive)	110% (inactive)	106% (inactive)	107% (inactive)	62.2	207% (inactive)	11% (inactive)	106% (inactive)	11% (inactive)	0.35% (inactive)	41.7% (inactive)	3.53% (inactive)	101% (inactive)	-0.32 (inactive)	11% (inactive)	-13.3% (inactive)
CC(C)(C)OC(=O)NCCC(=O)Oc1ccc2ccc(=O)oc2c1	100% (inactive)	91.9% (inactive)	98.6% (inactive)	76% (inactive)	84% (inactive)	56.1	238% (inactive)	-1.79% (inactive)	101% (inactive)	4% (inactive)	7.52% (inactive)	17.2% (inactive)	7.71% (inactive)	101% (inactive)	0.05 (inactive)	3% (inactive)	-12% (inactive)
Clc1ccc(CCNc2ncnc3nc[nH]c23)cc1	97.4% (inactive)	108% (inactive)	92% (inactive)	105% (inactive)	99.7% (inactive)	60.8	127% (inactive)	0.94% (inactive)	108% (inactive)	4% (inactive)	-5.61% (inactive)	5.59% (inactive)	-0.06% (inactive)	97.2% (inactive)	0.08 (inactive)	10% (inactive)	-0.8% (inactive)
CCCCCC#CCC#CCC#CCC#CCCCC(=O)O	106% (inactive)	108% (inactive)	103% (inactive)	106% (inactive)	116% (inactive)	62.5	208% (inactive)	-3.67% (inactive)	123% (inactive)	62% (active)	-11.7% (inactive)	26.9% (inactive)	4.4% (inactive)	90.5% (inactive)	0.04 (inactive)	2% (inactive)	-10.9% (inactive)
O=C(NCCO)c1ccc2[nH]c3ccccc3c2c1	98.4% (inactive)	104% (inactive)	102% (inactive)	101% (inactive)	101% (inactive)	58.7	246% (inactive)	-0.45% (inactive)	96.6% (inactive)	2% (inactive)	-3.67% (inactive)	-8.91% (inactive)	3.8% (inactive)	98.7% (inactive)	0.11 (inactive)	-1% (inactive)	5.13% (inactive)
CC1(C)CC(=O)c2c(nc3ccccc3c2N)C1	105% (inactive)	90.9% (inactive)	111% (inactive)	104% (inactive)	99.2% (inactive)	62.1	259% (inactive)	-3.57% (inactive)	89.8% (inactive)	0% (inactive)	-12.4% (inactive)	-2.7% (inactive)	-3.81% (inactive)	102% (inactive)	-0.29 (inactive)	9% (inactive)	0.24% (inactive)
COC(=O)c1ccc(C(=O)OC)c(NC(=O)C(C)C)c1	97.8% (inactive)	102% (inactive)	102% (inactive)	138% (inactive)	112% (inactive)	63.1	204% (inactive)	-72.7% (inactive)	100% (inactive)	0% (inactive)	-13.3% (inactive)	-9.41% (inactive)	0.33% (inactive)	97.1% (inactive)	0 (inactive)	-3% (inactive)	0.92% (inactive)
CC(=O)OCC(=O)[C@@]1(O)CC[C@H]2[C@@H]3CCC4=CC(=O)C=C[C@]4(C)[C@H]3[C@@H](O)C[C@@]21C	90.2% (inactive)	132% (inactive)	99.2% (inactive)	101% (inactive)	103% (inactive)	66.4	161% (inactive)	9.37% (inactive)	97% (inactive)	1% (inactive)	4% (inactive)	8.75% (inactive)	-0.94% (inactive)	98.1% (inactive)	-0.09 (inactive)	9% (inactive)	5.73% (inactive)
O=C(CCC1CCCN(C(=O)c2ccsc2)C1)NCc1ccc(F)c(F)c1 (stereo not drawn)	99% (inactive)	103% (inactive)	94.2% (inactive)	103% (inactive)	98.9% (inactive)	62.4	183% (inactive)	-9.79% (inactive)	102% (inactive)	-2% (inactive)	-9.44% (inactive)	-6.99% (inactive)	1.61% (inactive)	104% (inactive)	0.08 (inactive)	-8% (inactive)	8.06% (inactive)
CC(C)C12CN3CC(C(C)C)(CN(C1)C3c1ccccc1O)C2=O (stereo not drawn)	94.4% (inactive)	120% (inactive)	104% (inactive)	75.9% (inactive)	87% (inactive)	66.6	192% (inactive)	10.3% (inactive)	94.7% (inactive)	6% (inactive)	-10.3% (inactive)	-9.47% (inactive)	-6% (inactive)	99% (inactive)	0.12 (inactive)	5% (inactive)	-6.55% (inactive)
CCCc1cc(=O)[nH]c(=S)[nH]1	99.1% (inactive)	101% (inactive)	96.5% (inactive)	103% (inactive)	107% (inactive)	61.7	144% (inactive)	-2.43% (inactive)	86.8% (inactive)	0% (inactive)	-3.16% (inactive)	-5.08% (inactive)	12.1% (inactive)	101% (inactive)	0.44 (active)	-3% (inactive)	-1.65% (inactive)
CC(C)CCNC(=O)[C@H](CC(C)C)NC(=O)[C@H]1O[C@@H]1C(=O)O	108% (inactive)	101% (inactive)	112% (inactive)	93.3% (inactive)	107% (inactive)	52.8	39.4% (active)	-4.6% (inactive)	96.2% (inactive)	3% (inactive)	-6.13% (inactive)	-12.3% (inactive)	1.19% (inactive)	98.4% (inactive)	0.08 (inactive)	3% (inactive)	-1.71% (inactive)
Cc1ccc(C(=O)Nc2ccccc2C(=O)NC(C(=O)O)C(C)C)cc1 (stereo not drawn)	96.7% (inactive)	109% (inactive)	89.1% (inactive)	115% (inactive)	101% (inactive)	57.3	175% (inactive)	-19.5% (inactive)	116% (inactive)	3% (inactive)	-2.49% (inactive)	10.5% (inactive)	0.12% (inactive)	99.1% (inactive)	-0.06 (inactive)	3% (inactive)	-13.6% (inactive)
CN1C2CCC1CC(OC(c1ccccc1)c1ccccc1)C2 (stereo not drawn)	101% (inactive)	96.2% (inactive)	108% (inactive)	99.9% (inactive)	98% (inactive)	64.3	247% (inactive)	19.3% (inactive)	93% (inactive)	-8% (inactive)	8.88% (inactive)	-19% (inactive)	1.18% (inactive)	98.4% (inactive)	-0.1 (inactive)	-11% (inactive)	26.6% (inactive)
O=C(O)/C=C/c1cccc(OCc2ccccc2)c1	93.8% (inactive)	105% (inactive)	93.4% (inactive)	123% (inactive)	82.2% (inactive)	58.1	131% (inactive)	5.61% (inactive)	104% (inactive)	3% (inactive)	4.34% (inactive)	13.5% (inactive)	-4.03% (inactive)	94.3% (inactive)	-0.24 (inactive)	8% (inactive)	-8.96% (inactive)
